Screens from PubChem BioAssay.
Rows were chosen to be rich in hits. Some 5.2% of all compounds tested hit in one or more screens of this group.
APOBEC3A inh – APOBEC3A ssDNA deaminase inhibitors, primary screen, selectivity assay for APOBEC3G inhibitor project, biochemical, FAM/TAMRA oligo cleavage fluorescence; recombinant A3A, FAM/TAMRA ssDNA deamination fluorescence; inhibition, % at 20 µM; 330,000 tested, 0.41% active; AID 493011, 2011;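 active means at least 40% inhibition at 20 µM here, with at most 30% in a related deaminase screen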
APOBEC3G inh – APOBEC3G DNA deaminase inhibitors, primary screen, biochemical, fluorescence, single-stranded DNA substrate, uHTS; DNA dC->dU-editing enzyme APOBEC-3G (Homo sapiens), Q9HC16; recombinant A3G, ssDNA deamination FAM/TAMRA fluorescence; inhibition, % at 20 µM; 330,000 tested, 0.28% active; AID 493012, 2011;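 active means inhibition of at least 40% at 20 µM, with no more than 30% in the related APOBEC3A deaminase screen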
Target sequence (Q9HC16 whole entry, looked up): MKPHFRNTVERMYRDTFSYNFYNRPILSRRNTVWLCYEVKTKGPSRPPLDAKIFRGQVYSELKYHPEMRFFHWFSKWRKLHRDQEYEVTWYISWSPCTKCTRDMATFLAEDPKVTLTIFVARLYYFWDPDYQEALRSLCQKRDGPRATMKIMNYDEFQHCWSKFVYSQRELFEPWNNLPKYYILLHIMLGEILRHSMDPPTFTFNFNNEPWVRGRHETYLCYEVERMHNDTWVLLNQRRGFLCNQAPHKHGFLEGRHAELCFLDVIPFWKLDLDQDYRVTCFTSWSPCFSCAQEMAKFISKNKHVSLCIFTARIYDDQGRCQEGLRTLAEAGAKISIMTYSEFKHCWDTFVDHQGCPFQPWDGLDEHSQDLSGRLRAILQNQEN
ALR inh – inhibitors of human ALR sulfhydryl oxidase, primary screen, biochemical, H2O2 detection, HRP-luminol luminescence, single point; FAD-linked sulfhydryl oxidase ALR (Homo sapiens), P55789; purified ALR, DTT oxidation; inhibition, % (concentration not given with the values); 290,000 tested, 3.8% active; AID 485317, 2010;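 active means mean replicate inhibition above about 79%, with every replicate also reaching it, limit read from the data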
Target sequence (P55789 whole entry, looked up): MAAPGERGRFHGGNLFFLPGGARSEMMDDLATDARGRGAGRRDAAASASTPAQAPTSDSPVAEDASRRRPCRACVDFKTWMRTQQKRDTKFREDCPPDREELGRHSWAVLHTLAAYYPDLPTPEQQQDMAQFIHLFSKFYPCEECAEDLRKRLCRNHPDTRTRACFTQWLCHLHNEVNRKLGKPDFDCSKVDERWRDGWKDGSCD
Yeast superoxide – reduction of superoxide in aged yeast, primary screen, HTS; S. cerevisiae aged cells, superoxide DHE fluorescence; active compounds read low; 330,000 tested, 0.18% active; superoxide response (% of plate mean), % at 10 µM;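 active means superoxide response under a set limit, about three screen SD below normal, cut at about 65% in these data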;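 further: yeast aged for seven days with compound at 30 °C before DHE staining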
M18AAP inhibitor – PfM18AAP inhibitors, malaria aminopeptidase, primary screen, biochemical, QFRET, recombinant enzyme | M18 aspartyl aminopeptidase (Plasmodium falciparum 3D7) | H-Glu-NHMec fluorogenic cleavage | inhibition, % at 7.35 µM | 290,000 tested, 1.2% active | AID 1822, 2009;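 active means inhibition above the campaign mean inhibition over all tested compounds plus 3 SD, cut at about 28% in these data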
NRP1-CendR mod – modulators of CendR peptide binding to NRP-1, primary screen, biochemical, fluorescence polarization, uHTS; FAM-RPARPAR peptide binding to NRP-1; inhibition, % at 25 µM; 360,000 tested, 0.85% active; AID 602438, 2012;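 active means inhibition or corrected inhibition above about 18%, plus a signal ratio from 0.5 to 1.5, limit read from the data, passing the limit was not always enough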
Large screens that a line does not name were inactive.

Cc1sc2nc(SCc3ccccc3)n(Cc3ccco3)c(=O)c2c1C	none
COc1cccc(N2CCN(C(=O)CCS(=O)(=O)c3ccc4c(c3)oc(=O)n4C)CC2)c1	ALR inh 98
O=C(Nc1cccnc1)c1ccc(F)c(S(=O)(=O)N2CCOCC2)c1	none
O=C(NCCN1CCN(c2ccccc2)CC1)c1cccc(Cl)c1	ALR inh 98
CC1(C(=O)NCc2ccccc2)CCC(=O)N1CCc1c[nH]c2ccccc12 (stereo not given)	NRP1-CendR mod 24 (no result: APOBEC3A inh, APOBEC3G inh, ALR inh, Yeast superoxide, M18AAP inhibitor)
COc1cc(/C=C/C(=O)NNc2c(F)c(F)cc(F)c2F)ccc1OC(F)F	none
COc1ccc(C(=O)COC(=O)C(C)N2C(=O)C3C4CCC(C4)C3C2=O)cc1 (stereo not given)	none
Cc1cccc(CN2CCN(C3CN(Cc4cn(Cc5cccc(Cl)c5)nn4)S(=O)(=O)C3)CC2)c1 (stereo not given)	NRP1-CendR mod 23 (no result: APOBEC3A inh, APOBEC3G inh, ALR inh, Yeast superoxide, M18AAP inhibitor)
CC(C)(C)OC(=O)C[C@@H]1C/C=C\C[C@@H](CC(=O)NCCO)C(=O)NC[C@@H](c2ccccc2)OC1=O	NRP1-CendR mod 18.2 (no result: M18AAP inhibitor)
C/C(=N/Nc1ccccc1[N+](=O)[O-])c1ccc([N+](=O)[O-])cc1	none
Cn1c2ccccc2c2cc(/C=N/NC(=O)c3ccc(O)cc3O)ccc21	none
COc1cccc(OCC(=O)NNC(=S)Nc2ccc(Cl)cc2Cl)c1	NRP1-CendR mod 23.8 (no result: ALR inh)
O=C1CC(c2cccc(Cl)c2)c2cc3c(cc2N1)CCC3 (stereo not given)	none
CCOc1ncccc1C(=O)N1CCN(S(=O)(=O)c2ccccc2)CC1	none
C/C(=N\Nc1nc2ccccc2[nH]1)c1ccc(Cl)s1	ALR inh 99
CC1=CC(C)(C)N2C(=O)C3(C(C#N)=C(N)Oc4cc(C)oc(=O)c43)c3cc(C)cc1c32 (stereo not given)	none
COc1ccc(-c2csc(N(CCCN(C)C)C(=O)c3ccc(Br)cc3)n2)cc1	NRP1-CendR mod 22
O=C(OC(C(=O)Nc1ccc([N+](=O)[O-])cc1Br)c1ccccc1)c1ccccc1 (stereo not given)	none
Cc1cc2c(=O)oc(-c3ccc(Br)cc3)nc2s1	none
O=C(O)C1Sc2[nH]c(=O)sc2C2c3cc(Cl)ccc3OC(=O)C12 (stereo not given)	ALR inh 94
COc1ccc2c(c1)c1ncnc(N3CCN(Cc4ccc5c(c4)OCO5)CC3)c1n2C	none (no result: APOBEC3A inh, APOBEC3G inh, ALR inh, Yeast superoxide, NRP1-CendR mod)
Nc1ccccc1SCc1csc(-c2ccc(Cl)cc2)n1	ALR inh 98.4
CSc1nsc(SCC(=O)Nc2ccc(OC(C)=O)cc2)n1	none
CC(=O)c1cc2c(cc1NC(=O)CN1CCN(C(=O)c3ccco3)CC1)OCO2	none (no result: APOBEC3A inh, APOBEC3G inh, ALR inh, Yeast superoxide, NRP1-CendR mod)
CC(=O)Nc1ccc(NC(=O)Cc2sc(C)nc2-c2ccc(C)cc2)cc1	none (no result: ALR inh)
O=C(O)c1cccc(N/N=C/c2cccnc2)c1	none (no result: APOBEC3A inh, APOBEC3G inh, ALR inh, Yeast superoxide)
COc1ccc(CNC(=O)Cn2ccc(NC(=O)OCc3ccccc3)nc2=O)cc1	NRP1-CendR mod 38 (no result: M18AAP inhibitor)
Cc1ccc(C(=O)Nc2nnc(-c3ccncc3)o2)cc1	none
CCN1CCN(CCCNC(=O)c2cc3c(=O)oc4ccc(C)cc4c3s2)CC1	none
CC(=O)Nc1ccc(S(=O)(=O)NC(C)C(=O)NCC(c2ccco2)N(C)C)cc1 (stereo not given)	NRP1-CendR mod 26.9 (no result: ALR inh, Yeast superoxide, M18AAP inhibitor)
Cc1cccc(Nc2nc(N)nc(CN3CCN(c4ccccc4)CC3)n2)c1	ALR inh 80
COc1ccccc1N1CC(C(=O)NC2CCCCCC2)CC1=O (stereo not given)	none (no result: M18AAP inhibitor)
CC1CCCCN1S(=O)(=O)c1ccc(C(=O)Nc2nnc(-c3ccncc3)o2)cc1 (stereo not given)	ALR inh 81
CN(C)c1ccc(C(=O)c2ccc(N(C)C)c(N)c2)cc1N	ALR inh 95.5
COc1ccc(S(=O)(=O)N2CCC(C(=O)N3CCCCC3)CC2)cc1OC	none (no result: ALR inh)
COc1ccc2cc(C(=O)NCc3ccco3)c(=O)oc2c1	none
COC(=O)c1cc(OC)c(OC)cc1NC(=O)c1oc2ccccc2c1C	none (no result: APOBEC3A inh, APOBEC3G inh, ALR inh, Yeast superoxide, NRP1-CendR mod)
CSCCC(NC(C)=O)C(=O)OCC(=O)N(c1ccccc1)c1ccccc1 (stereo not given)	none
Cc1cc(-c2ccco2)n(CC(=O)O)n1	none
CCc1ccc(OC)c(-c2csc(N)n2)c1	ALR inh 98.2
O=C(N/N=C/c1ccc(O)c(O)c1)c1cccc(S(=O)(=O)N2CCCC2)c1	ALR inh 99 (no result: M18AAP inhibitor)
COc1ccc(-c2nc3cnccn3c2Nc2ccc(C)cc2)cc1	ALR inh 86
CC(=O)NC(Cc1c[nH]c2ccccc12)C(=O)OCC(=O)Nc1ccc2c(c1)OCO2 (stereo not given)	ALR inh 89
CC(=O)Nc1ccc(NS(=O)(=O)c2cc(-c3n[nH]c(=O)c4ccccc34)ccc2C)cc1	none (no result: ALR inh)
c1csc(CSc2nc3ccccc3s2)c1	ALR inh 93.8
CCn1nc(C)cc1C(=O)N1CCCC(Nc2ccc(F)c(F)c2)C1 (stereo not given)	none
CC(C)(C)NC(=O)NC(=O)COC(=O)C1CCN(S(=O)(=O)c2cccs2)CC1	none (no result: ALR inh, M18AAP inhibitor)
O=C(Nc1ccc(NC(=O)c2cccc([N+](=O)[O-])c2)cc1)c1cccc([N+](=O)[O-])c1	none
Cc1ccc(-n2c(C)cc(C(=O)Cn3nc(C(=O)O)c4ccccc4c3=O)c2C)cc1	none
COc1ccc(CNC(=O)CN(C(=O)CCC(=O)Nc2ccccn2)c2ccc(C)cc2)cc1	none (no result: ALR inh)
Cc1ccc2nc(N(CCN(C)C)C(=O)c3cc(Cl)sc3Cl)sc2c1	ALR inh 96
CCc1nc(SCc2cccnc2)[nH]c(=O)c1C	ALR inh 99.2
O=C(NCCCn1ccnc1)c1nc(Cn2cc([N+](=O)[O-])cn2)no1	none
CS(=O)(=O)c1cnc(-c2ccccc2)nc1Sc1ccc(F)cc1	none (no result: ALR inh)
C/C(C/C(C)=C1/SC(=S)NC1=O)=C1\SC(=S)NC1=O	M18AAP inhibitor 29 (no result: APOBEC3A inh, APOBEC3G inh, ALR inh, Yeast superoxide)
O=C(NC1CC1)c1cc(=O)c2ccccc2o1	none
COc1ccc(NC(=O)COC(=O)CCCc2c[nH]c3ccccc23)cc1	ALR inh 85
Cc1cc(NC(=S)Nc2ccc(C)c(Cl)c2)n[nH]1	ALR inh 97
CC(C(=O)Nc1ccc(S(N)(=O)=O)cc1)N1CCc2ccccc21 (stereo not given)	ALR inh 99
Cc1cc(NC(=O)CSc2ccc(F)cc2)no1	none (no result: ALR inh)
O=C(O)c1ccc(-n2cccc2/C=C2/SC(=O)N(CC(=O)N3CCCC3)C2=O)cc1	none
CCOC(=O)c1ccc(NC(=O)CSc2nnc(CNC(=O)c3c(F)cccc3Cl)o2)cc1	ALR inh 99
Cc1nn(C)c(Nc2ccc(Br)cc2)c1Br	ALR inh 93
CN(C)c1ccc(/C=C(\NC(=O)c2ccccc2)C(=O)NCCCn2ccnc2)cc1	ALR inh 99
OC(COC1CCCCC1)CN1CCN(c2ccccc2)CC1 (stereo not given)	ALR inh 92
